# High-throughput results deposited in PubChem BioAssay by National Center for Advancing Translational Sciences (NCATS).
# GAA glycogen mod – GAA glycogen-cleavage inhibition or activation | P10253 | recombinant GAA, glycogen substrate, Amplex Red glucose oxidase fluorescence | Potency, µM (highest dose often 76.4 µM), hits mostly inhibitors | hit rate 0.38% among 300,000 | AID 2100;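 note: the screen sought inhibitors and activators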
#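 qHTS, 1536-well; enzyme 4 nM final; cpd up to 77 uM; substrate bovine liver glycogen 30 ug; 50 mM citrate/phosphate pH 5.0, 0.01% Tween-20; 37 C, 40 min; Amplex Red detection 45 min RT; Hill fit → AC50.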
# GAA spleen mod – inhibits or activates alpha-glucosidase in human spleen homogenate. P10253. human spleen homogenate, 4-MU-alpha-glucoside fluorescence. Potency, µM (top dose mostly 79.9 µM), usual class: inhibitors. hit rate 0.006% among 240,000. AID 2112
#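 Compounds were titrated against alpha-glucosidase in spleen homogenate at pH 5.0, with 1 mM 4-methylumbelliferyl substrate for 40 min at 37 C. Reactions were quenched with pH 10 NaOH/glycine and fluorescence measured.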
# GLA inh pH 4.5 – alpha-galactosidase A (human) inhibition, pH 4.5 | purified enzyme, 4-MU-alpha-Gal fluorescence, pH 4.5 | activity change, negative = inhibition, % at 105 µM | 230,000 tested, under 10 active | AID 1467
# GAA inh – inhibitors of human lysosomal alpha-glucosidase. purified human GAA, 4-MU-alpha-glucoside fluorescence. Potency, µM (series often up to 76.9 µM), hits mostly inhibitors. hit rate 0.005% among 200,000
#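 AC50 values come from Hill fits of compound titrations (up to 77 uM) against 4 nM human enzyme. Substrate 4-methylumbelliferyl-alpha-D-pyranoside at 400 uM, pH 5.0 citrate buffer, 20 min room temperature; fluorescence Ex 365/Em 440 after alkaline stop.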
# GLA spleen mod – inhibitors or activators of human alpha-galactosidase in spleen homogenate; P06280; human spleen homogenate, 4MU-alpha-Gal fluorescence, 40 min; Potency, µM (highest dose often 80 µM), usual class: inhibitors; hit rate 0.008% among 240,000
# Target sequence (P06280 32-429 limits assumed): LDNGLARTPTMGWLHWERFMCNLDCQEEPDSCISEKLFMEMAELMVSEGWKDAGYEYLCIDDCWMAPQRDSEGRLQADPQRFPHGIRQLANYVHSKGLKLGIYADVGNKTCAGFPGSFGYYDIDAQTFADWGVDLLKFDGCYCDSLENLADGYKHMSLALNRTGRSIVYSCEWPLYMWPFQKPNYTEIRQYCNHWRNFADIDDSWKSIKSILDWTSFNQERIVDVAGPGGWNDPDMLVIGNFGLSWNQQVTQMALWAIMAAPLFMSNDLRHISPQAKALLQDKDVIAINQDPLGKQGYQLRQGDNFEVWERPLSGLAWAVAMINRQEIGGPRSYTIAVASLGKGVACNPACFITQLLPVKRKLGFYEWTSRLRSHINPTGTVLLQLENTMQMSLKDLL
#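 qHTS titration in buffer at pH 5.0. Alpha-galactosidase activity in spleen homogenate was measured via 4-methylumbelliferone release from 1 mM fluorogenic substrate after 40 min at 37C and a pH 10 stop. AC50 came from Hill fits of control-normalized data.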
# A number is an active result; i = inactive; ? = inconclusive; nt = not tested or not shown; [ ] = another dose, or the depositor's remark. Most compounds without a hit are left out; they make up all but 0.4% or so of the library. Calls come from the whole dose curve; as a rule, active = well fitted curve in the direction sought with a large enough effect; inconclusive = small, poorly fitted or top-dose-only effect, or another doubt; inactive = no such curve, though single readings can be large; an effect the other way counts as inactive or inconclusive.
SMILES,GAA glycogen mod,GAA spleen mod,GLA inh pH 4.5,GAA inh,GLA spleen mod
Nc1nc(N2CCN(c3ccccc3)CC2)n[nH]1,10µM,i,i,i,i
O=C(N/N=C/c1ccc(O)c(O)c1)c1ccc(CSc2cccc3cccnc23)cc1,14µM,i,i,i,i
COc1ccc(-c2cc(Nc3ccccc3NC(=O)C(F)(F)F)n(CCC#N)n2)cc1,35.5µM,i,i,i,i
Cc1ccc(Nc2ccc(C(=O)O)cc2N)cc1,28µM,i,i,i,i
Cc1ccn2c(Nc3ccc(C(C)C)cc3)c(-c3cccnc3)nc2c1,15.8µM,nt,nt,nt,nt
O=C(CN1CCOc2ccccc21)NCc1ccco1,i,i,i,i[15.4 µM],i
COc1cc(-c2nc3cnccn3c2Nc2ccc3c(c2)OCCO3)ccc1O,7µM,i,i,i,i
C/C(CC(=O)Nc1ccc(Cl)cc1C(F)(F)F)=N\NC(N)=S,?,i,i,nt,i
O=C(O)Cc1ccc2ocnc2c1,22µM,i,i,i,i
CC(=O)Nc1ccc(S(=O)(=O)NNC(=O)C(=O)NNc2ccccn2)cc1,?,i,i,i,i
CCC(=O)N1CCc2cc(Br)cc(S(=O)(=O)NCCc3ccccc3Cl)c21,i,nt,nt,nt,nt
Cc1ccc2oc(=O)c(/C=C(\O)C(C)(C)C)nc2c1,6.3µM,i,i,i,i
Oc1ccccc1N1CCN(c2nc(-c3cccs3)nc3ccccc23)CC1,40µM,i,i,nt,i
COc1ccc(NC(=S)Nc2ccc(N)c([N+](=O)[O-])c2)cc1,40µM,i,i,i,i
Cc1ccc(O)c(NC(=O)c2ccco2)c1,?,i,i,i,i
Oc1ccc(Cl)cc1N=Cc1sc2ccccc2c1Cl,2.8µM,i,i,i,i
O=C(COc1cccc(C(F)(F)F)c1)N1CCN(c2ccc(O)cc2)CC1,2µM,i,?,i,i
COc1ccc(NC(=O)Cn2c(=O)n(-c3ccc(OC)cc3)c(=O)c3ccc(C(=O)NCc4ccc(C)cc4)cc32)cc1,i,nt,nt,nt,nt
COC(=O)c1[nH]c2cc(OC)ccc2c1N,35µM,i,i,i,i
COc1ccc(OC(C)C(=O)NCc2nc(-c3ccc(Cl)cc3)no2)cc1 (centres undefined),i,nt,nt,nt,nt
Cc1ccc(O)c(NC(=O)c2cccc(NC(=O)c3ccco3)c2)c1,12.6µM,i,i,i,i
COc1cc(/C=N/N=C(\N)c2nonc2N)ccc1O,32µM,i,i[21.1 µM],i,i
COc1ccc(C(=O)NC2(C(F)(F)F)C(=O)NC(C)=C2C#N)cc1 (centres undefined),i,nt,nt,nt,nt
Brc1cccc(-c2nn(-c3ccccc3)c3c2cnc2cc4c(cc23)OCO4)c1,i,nt,nt,nt,nt
CC(C)(C)NC(=O)C(c1ccncc1)N(Cc1cccs1)C(=O)c1csnn1 (centres undefined),?,i,i,nt,i
SMILES,GAA glycogen mod,GAA spleen mod,GLA inh pH 4.5,GAA inh,GLA spleen mod
O=C1c2c(O)cc(O)cc2O[C@H](c2ccc(O)c(O)c2)[C@H]1O,?,i,i,i[15.4 µM],i
CCN=c1scc(C)n1/N=C/c1ccc(O)c(O)c1O,15.8µM,i,i,i,i
COc1ccc(NC(=O)NS(=O)(=O)c2ccc(C)cc2)c(OC)c1,25µM,i,i,i,i
COc1cccc(CNC(=O)CCn2c(=O)c3cccn3c3ccc(F)cc32)c1OC,i,nt,nt,nt,nt
O=C1NN(c2ccc(Br)cc2)C(=O)/C1=C\c1ccc(O)cc1O,8.9µM,nt,nt,nt,nt
Cc1c(/C=N/Nc2nc3ccccc3[nH]2)c2ccccc2n1C,?,i,i,nt,i
Nc1ccc(O)cc1C(=O)OCC(=O)C12CC3CC(CC(C3)C1)C2,16µM,i,i,?,i
Cc1ccccc1OCC(=O)Nc1ccc2[nH]c(=O)sc2c1,i,nt,nt,nt,nt
CCCCCCCN,nt,i,nt,nt,i
C=CCn1cc(/C=N/Nc2nc3ccccc3[nH]2)c2ccccc21,28.2µM,i,i,i,i
COc1cc(CNc2ccc3c(c2)CCC3)cc(OC)c1O,25µM,i,i,i,i
COc1ccc(-n2nnnc2SCC(=O)c2ccc(O)c(O)c2)cc1,8.8µM,i,i,i,i
O=c1cc(-c2ccccc2Cl)oc2cc(O)cc(O)c12,i,i,i,i,i
CC1=C(c2ccc(Cl)cc2)S(=O)(=O)NC1=NCCCN1CCN(c2cc(C)ccc2C)CC1,i,nt,nt,nt,nt
CC1CN(C(=O)N2CCC(C(=O)NCc3ccccc3F)CC2)c2cc(Cl)ccc2O1 (centres undefined),i,nt,nt,nt,nt
O=C(NNC(=S)Nc1ccc(Br)cc1)c1cccnc1,50.1µM,nt,nt,nt,nt
CCOC(=O)c1ccc(N2C(=O)CC(Nc3ccc(O)cc3)C2=O)cc1 (centres undefined),10µM,i,i,nt,i
O=C(NC[C@H](O)c1ccccc1)c1ccccc1,nt,i,i,nt,i
CC(C)(C)c1onc(OCP(=O)(O)O)c1CC(N)C(=O)O (centres undefined),nt,i,i,nt,i
Nc1ccc(Nc2ccccc2)c(Cl)c1,35µM,i,i,i,i
COC(=O)CCCC1=CC2=CC(=O)C(C)(OC(=O)c3cccs3)C(=O)C2=CN1C(CO)CO (centres undefined),nt,i[17.4 µM],i,nt,i[17.5 µM]
